Experimental data from PubChem BioAssay AID1845225 (National Center for Advancing Translational Sciences (NCATS), 2023).
Inconclusive results are not listed. Active and inactive are the calls of the source. Calls follow the shape of the dose curve; as a rule, active = well fitted curve in the direction sought with a large enough effect; inconclusive = small, poorly fitted or top-dose-only effect, or effect the other way, or another doubt; inactive = no such curve, though single readings can be large or run the other way.

Experiment: Confirmatory redox qHTS assay for identification of artifact compounds.
Details: Amplex Red/HRP redox cycling with DTT, fluorescence; series mostly up to 39 µM
Excerpt: PI: Alexander Tropsha Ph.D. UNC Eshelman School of Pharmacy University of North Carolina, Chapel Hill, North Carolina Hits from high-throughput screening (HTS) of chemical libraries are often false positives due to their interference with the assay detection technology. In response to this problem, we generated the largest publicly available library of chemical liabilities and developed a free webtool to predict HTS artifacts, both of which are described herein. More specifically, we generated, curated, and integrated HTS datasets for thiol reactivity, redox activity, and luciferase (firefly and nano) activity. Using these curated datasets, we developed and validated several Quantitative Structure-Interference Relationship (QSIR) models to predict nuisance behavior. […] These models were employed for virtual profiling of the National Center for Advancing Translational Science's (NCATS) in-house library, and 256 compounds for each assay were selected for the experimental validation of nuisance behavior. The BA for these external predictions ranged from 58 to 78% for compounds within the applicability domains of the models. […] The models developed in this study, along with aggregation models previously developed by our group (SCAM Detective) were implemented in "Liability Predictor," an online tool which may be used as part of chemical library design or for triaging HTS hits. Both the models and the curated datasets are publicly available at https://liability.mml.unc.edu/.
PROTOCOL TABLE SEQUENCE No. (e.g., 1, 2, 3, etc.); […] (e.g., Cells, Incubation, Reagent, etc.); VALUE; DESCRIPTION. 1; Reagent; 3 uL; Amplex Red and HRP mixture. 2; Compounds and control; 16 nL; Kalypsis pin tool (Wako USA) equipped with a 1536-well pin head. 3; Incubation; 15 min. 4; Reagent; 1 uL; […]. 5; Incubation; 30 min. 6; Detection; Fluorescence, ViewLux microplate reader, 525 nm excitation, 598 nm emission. NOTES (numbers refer to Sequence numbers above) 1. 3 uL of a mixture containing Amplex Red (25 uM final concentration) and horseradish peroxidase (HRP; 250 mU/mL final concentration) in assay buffer (HBSS) was dispensed into all wells of a 1536-well assay plate (solid-bottom black plate; Greiner Bio One, Monroe, NC). 2. […] 3. 15 min. incubation at room temperature protected from light. 4. 1 uL of DTT (prepared fresh; final concentration 250 uM) was dispensed for a final assay volume of 4 uL. 5. Plates were centrifuged (121xg, 15 seconds) and incubated for 30 minutes at room temperature protected from light. 6. Samples were read for fluorescence (Ex/Em = 525(20)/598(25) nm) on a ViewLux CCD imager (PerkinElmer). Data were normalized to DMSO (0% activity) and DA3003 (10 uM final concentration; 100% activity) and the resulting percent inhibition data were fitted to a 4-parameter Hill equation using NCATS in-house software.

**Q.** For `Cn1c(=O)n(C)c2cc(CNCCc3ccccc3)ccc21`, which outcome is on record?
**A.** inactive

**Q.** For `Clc1ccc(C(Cl)(Cl)Cl)cc1Cl`, which outcome is on record?
**A.** inactive

**Q.** Which outcome does the source give for `CCOc1ccc(CCNC(=O)c2cc3ccccc3n2CCN2CCOCC2)cc1OCC` here?
**A.** inactive

**Q.** Which outcome does the source give for `CSc1nc(NC(C)C)nc(NC(C)C)n1` here?
**A.** inactive

**Q.** Which outcome does the source give for `CCCOC(=O)c1ccccc1C(=O)OCCC` here?
**A.** inactive

**Q.** For `Oc1cccc[c]1[Hg][Cl]`, which outcome is on record?
**A.** inactive

**Q.** Which outcome does the source give for `Cc1ccc(C(C)C)c(OCC(=O)N2CCN(CCc3ccncc3)CC2)c1` here?
**A.** inactive
